# Screening data: PubChem, Paczesny and Yang Labs, IUPUI and University of Michigan
# This is one part of a sample in which hits are shown more often than they occur.
# ST2 IL33 inh – blocks human ST2 binding to IL-33 | Q01638 | AlphaLISA ST2-Fc/biotin-IL-33 interaction, 1 h | inhibition, % for hits at 17 µM | 2.3% of 78,000 active; in the data active means inhibition above about 30%
# Target sequence (Q01638 whole entry, looked up): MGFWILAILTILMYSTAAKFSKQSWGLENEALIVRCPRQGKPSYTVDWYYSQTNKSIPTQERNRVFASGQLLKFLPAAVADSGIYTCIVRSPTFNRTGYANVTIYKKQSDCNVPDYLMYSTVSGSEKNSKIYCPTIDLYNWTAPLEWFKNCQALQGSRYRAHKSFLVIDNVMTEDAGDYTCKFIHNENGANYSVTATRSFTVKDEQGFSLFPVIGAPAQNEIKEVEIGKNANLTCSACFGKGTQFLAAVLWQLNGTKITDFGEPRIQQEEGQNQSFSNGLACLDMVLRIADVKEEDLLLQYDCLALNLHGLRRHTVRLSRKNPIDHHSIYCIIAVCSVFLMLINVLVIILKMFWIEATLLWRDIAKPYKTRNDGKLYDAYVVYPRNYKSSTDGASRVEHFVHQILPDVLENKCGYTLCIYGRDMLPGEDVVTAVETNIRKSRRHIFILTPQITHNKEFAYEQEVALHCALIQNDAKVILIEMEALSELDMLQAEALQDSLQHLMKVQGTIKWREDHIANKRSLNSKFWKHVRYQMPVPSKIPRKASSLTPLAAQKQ
# Starred values were filed as active, the others as inactive; i = inactive.
SMILES,ST2 IL33 inh
COc1c(Br)cc(Br)cc1/C=C1\C(=O)N(c2ccccc2)N=C1C,i
Cc1[nH]nc(SCC(=O)Nc2ccc3c(c2)OCO3)c1[N+](=O)[O-],i
CCC(C(=O)Nc1c(-c2cccs2)nc2ccccn12)c1ccccc1 (stereo not given),i
COc1cc(OC)c(/C=C2/C(=O)Nc3ccccc32)c(OC)c1,i
O=S(=O)(O)c1cccc2cccnc12,i
O=C(NC(Nc1ccc([N+](=O)[O-])cc1)C(=O)c1ccccc1)c1ccccc1 (stereo not given),i
NNc1ncnc2sc3c(c12)CCC3,i
O=C(NCc1ccccc1)c1cccn2c(=O)c3sccc3nc12,i
CN(C(=O)c1ccc(C#CC(C)(C)O)o1)C1Cc2ccccc2C1,i
O=C(Nn1cnnc1)c1ccc(C(=O)Nn2cnnc2)cc1,i
Cc1cc([N+](=O)[O-])ccc1NC(=O)CC(C)c1ccccc1 (stereo not given),i
O=C1c2ccccc2C(=O)N1C1c2ccccc2Oc2ccccc21,i
Cc1ccc(S(=O)(=O)Nc2cccc(Cl)c2)cc1,i
N#CC1=C(N)N(c2ccccc2[N+](=O)[O-])C2=C(C(=O)CCC2)C1c1cccc([N+](=O)[O-])c1 (stereo not given),31%*
CCN(C(=O)Cc1nn(C)c(=O)c2ccccc12)c1ccccc1,i
CC(=O)N1CCc2cc(N=Cc3cc([N+](=O)[O-])ccc3O)ccc21,i
CC1=CC(C)(C)N(C(=O)C(C)N2C(=O)c3ccccc3C2=O)c2cc(C)c(C)cc21 (stereo not given),i
CCOc1ccc(-c2nc(SCC(=O)Nc3cc(OC)cc(OC)c3)n3[nH]c(=O)cc3n2)cc1,i
N#C/C(=C\c1ccc(-c2cc([N+](=O)[O-])ccc2Cl)o1)c1[nH]nc(N)c1C#N,45%*
CNc1nc(C(=O)N2C[C@@H]3C4CCC(CC4)[C@@H]3C2)cs1,i
C=CCOc1ccc(C2C(=C(O)c3ccc(OC)cc3)C(=O)C(=O)N2CCN(C)C)cc1 (stereo not given),i
O=C(CCCn1c(=O)[nH]c2ccsc2c1=O)N1CCN(c2ccccc2)CC1,i
Brc1ccc(-c2cn3ccc4ccccc4c3n2)cc1,i
Cc1cc(C)n(CCC(=O)NCCc2c[nH]c3ccccc23)c(=O)n1,i
O=C1NC2=C(C(=O)c3ccccc32)C(c2ccccc2)N1 (stereo not given),i
SMILES,ST2 IL33 inh
Cc1ccc2[nH]c3c(c2c1)CCCC3NCc1ccc(F)cc1 (stereo not given),32%*
Cn1c(Sc2ccc(C(=O)O)cc2[N+](=O)[O-])nnc1-c1ccccc1,i
O=C1c2cccc([N+](=O)[O-])c2C(=O)N1C1C(=O)N(c2ccc(Cl)cc2)C1c1ccc(F)cc1 (stereo not given),41%*
COc1ccc(NC2=C(N(C)C)C(=O)c3ccccc3C2=O)cc1,44%*
O=C1N=c2ccc(F)cc2=C1c1sc(Nc2ccc(Br)cc2)nc1O,i
N#Cc1ccc(Oc2ccc(C(=O)O)cc2)cc1C#N,i
CC(=O)c1ccccc1-c1cccc(C(=O)NC(C)C)c1,i
Cc1cc(C)c(C(=O)c2ccc(C(=O)N3CCOCC3)cc2)c(C)c1,i
CCOC(=O)C1(Cc2ccccc2F)CCCN(C(=O)c2ccc(-n3ccnc3)cc2)C1 (stereo not given),i
Cc1ccc(C(=O)Cn2c(C)csc2=Nc2ccccc2)cc1,41%*
N#Cc1cccc(CN2C[C@H](O)C[C@H]2c2nc(Cc3ccccc3)no2)c1,i
O=C(Cn1nc(-c2ccccc2)ccc1=O)NCc1ccccn1,i
COc1ccc2nc(NC(=O)COC(=O)c3cc4ccccc4o3)sc2c1,i
Cc1ccc(N2C(=O)C(N3C(=O)c4cccc([N+](=O)[O-])c4C3=O)C2c2cccs2)cc1Cl (stereo not given),i
O=C(c1ccc2n[nH]nc2c1)N1CCCC2(C1)C(=O)Nc1ccccc12 (stereo not given),i
CCCn1cc(SCC(=O)Nc2ccc3c(c2)OCCO3)c2ccccc21,i
Cc1nn(-c2ccccc2)c2sc(C(=O)NCCCO)cc12,i
O=C(CN1C(=O)/C(=C\c2ccc(Cl)cc2)Sc2ccccc21)NCCN1CCOCC1,30%*
CC1(C)CC(NC(=O)CC2CCCCC2)CC(C)(C)N1,34%*
O=C(Nc1cccc([N+](=O)[O-])c1)[C@H]1[C@H](C(=O)O)[C@H]2C=C[C@@H]1C2,i
CCSc1nc2c(c(=O)n1-c1ccccc1OC)SCC2,i
Cc1ccc2oc(-c3ccc(NC(=O)c4ccc5c(c4)OCCO5)cc3O)nc2c1,32%*
CCNC(=O)O[C@@H]1CO[C@H]2[C@@H]1OC[C@@H]2NC(=S)Nc1cccc(C#N)c1,92%*
COc1ccccc1NC(=O)c1ccc(F)cc1,i
Cc1cccc(C2=N/C(=C\c3cccc(C(F)(F)F)c3)C(=O)O2)c1,32%*
COc1ccc(NS(=O)(=O)c2ccc(NC(=O)COc3ccccc3)cc2)cc1,i
COc1ccccc1NC(=O)C(Cc1ccccc1)N1C(=O)c2ccccc2C1=O (stereo not given),i
COc1ccc(C(=O)N2CCCC2)cc1S(=O)(=O)N1CCC(C)CC1,i
